As a reminder, the AC50 is the midpoint of the concentration-response curve, whichever way the signal moves.

“And” between values parts separate entries of the source, which are not always exact repeats. Equal values may be shown once. The source made the active and inactive calls. How the source made its calls: active means hit-call score of the fitted dose curve at least 0.9, where 1 is the maximum; inactive means score below 0.9.

This assay in a line: BSK_SAg_Proliferation: Cell Proliferation Assessment in the BioMAP Diversity Plus: SAg Assay (AID 2283095). The note with it: primary human HUVEC with PBMC. The method, then:
BSK_SAg is a cell-based, multiplexed-readout assay that uses umbilical vein endothelium and peripheral blood mononuclear cells, a human vascular primary cell co-culture, with measurements taken at 24 hours after chemical dosing in a 96-well plate.BSK_SAg_Proliferation is an assay component in the BSK_SAg assay. It measures protein content, a form of viability reporter, as detected with absorbance signals by Sulforhodamine staining technology. Data from the assay component BSK_SAg_Proliferation was analyzed into 1 assay endpoint. This assay endpoint, BSK_SAg_Proliferation, was analyzed with bidirectional fitting relative to DMSO as the negative control and baseline of activity. Using a type of viability reporter, measures of total protein for gain or loss-of-signal activity can be used to understand the viability at the cellular-level. Furthermore, this assay endpoint can be referred to as a secondary readout, because this assay has produced multiple assay endpoints where this one serves a viability function. To generalize the intended target to other relatable targets, this assay endpoint is annotated to the cell cycle intended target family, where the subfamily is proliferation.
The levels of cell surface (or secreted, indicated by the prefix "s") biomarker endpoints were measured by ELISA. Overt cytotoxicity to cells in confluent adherent cultures (all systems other than the BT system) was assessed by measuring total protein levels using sulforhodamine B (SRB) staining in parallel cultures at the time of biomarker measurements, indicated as SRB endpoints. For proliferation assays for adherent cell types, individual cell types are cultured at sub-confluence and relative cell numbers quantified by SRB staining at time points optimized for each system (48 h: 3C and CASM3C systems; 72 h: BT and HDF3CGF systems; 96 h: SAg system). SRB was performed by staining cells with 0.1% SRB after fixation with 10% TCA and reading wells at 560 nm.Viability and proliferation of PBMC (T cells) was quantified by Alamar Blue reduction for the SAg and BT systems. For PBMC viability (referred to as PBMC Cytotoxicity within the assay endpoint names), cells were plated (75,000/well in a 96-well plate) and then chemical samples added for 1 h before addition of activators, SEB and TSST-1 (20 ng/mL final concentration each). Cells were incubated for 90 h. Then, Alamar Blue (20 uL/well) (Invitrogen, Cat DAL1100) was added for 6 h, and the plates were read with a fluorescence microplate reader at 546/580 nm (excitation/emission). For PBMC proliferation, cells were plated and activated as above but incubated for only 16 h prior to addition of Alamar Blue. Plates were read after 6 h.
For `CC(C)CC(=O)CC(C)CC(C)C` (configuration not stated), the outcome was inactive.
For `CCCCCCCCCC/C=C/C1CC(=O)OC1=O` (configuration not stated), the outcome was inactive.
Turning to `CN(C)Cc1cc(C(C)(C)C)c(O)c(C(C)(C)C)c1`, the concentration at half-maximal activity (AC50) is 17.5 µM (active) and 20 µM (active).
For `CC[N+](CC)(CC(=O)Nc1c(C)cccc1C)Cc1ccccc1` (tested in a mixture with another compound), the outcome was inactive.
For the molecule `CN(C)c1ccc(C(c2ccccc2)c2ccc(N(C)C)cc2)cc1`, the AC50 was 11.7 µM (active).
In the case of `COC(=O)/C=C\C(=O)OC`, the outcome was inactive.
Regarding `CC[N+](CC)(CC(=O)Nc1c(C)cccc1C)Cc1ccccc1`, the result was inactive.
Consider `CC(C)C1OCCN1CCOC(=O)NCCCCCCNC(=O)OCCN1CCOC1C(C)C` (configuration not stated), for which the outcome was inactive.
Turning to `CCCCCCCCCCCCCCCCCC[N+](C)(C)C`, the AC50 was 0.995 µM (active).
In the case of `CCCCCCCCCCC1CO1` (configuration not stated), the AC50 was 32.5 µM (active).
Turning to `COc1ccc(C(=O)c2ccccc2O)c(O)c1`, the result was inactive.
With `OC(C(F)(F)F)(C(F)(F)F)C(O)(C(F)(F)F)C(F)(F)F`, the AC50 was 22.9 µM (active) and 36.4 µM (active).
`CCCCCCC(O)CCCCCCCCCCC(=O)OC` (configuration not stated): the outcome was inactive.
As for `Cc1c(C(N)=O)cc([N+](=O)[O-])cc1[N+](=O)[O-]`, the outcome was inactive.
Take `CN(C)CCC(c1ccc(Cl)cc1)c1ccccn1` (configuration not stated): the result was inactive.
Regarding `COc1ccccc1Oc1c(NS(=O)(=O)c2ccc(C(C)(C)C)cc2)nc(-c2ncccn2)nc1OCCO`, the AC50 is 6.88 µM (active) and 8.61 µM (active).
Turning to `CCCCC(CC)COC(=O)C=Cc1ccc(OC)cc1` (configuration not stated), the half-maximal activity concentration (AC50) was 34.9 µM (active) and 37.8 µM (active).
As for `O=[N+]([O-])c1cc(S(=O)(=O)Nc2ccccc2)ccc1Nc1ccccc1`, the AC50 was 15 µM (active) and 25.7 µM (active).
Turning to `Cc1cc(-n2nc3ccc(Cl)cc3n2)c(O)c(C(C)(C)C)c1`, the result was inactive.
Same read-out and setting: with `Cc1cccnc1` the entry was “inactive”; with `O=C(C(=O)c1ccccc1)c1ccccc1`, “inactive”.
For `CCC[Si](OC(C)=O)(OC(C)=O)OC(C)=O`, the outcome was inactive.
For the molecule `C1CN(CCOCCN2CCOCC2)CCO1`, the result was inactive.
For `CCC(C)=NO`, the result was inactive.
Turning to `Oc1cccc2ccccc12`, the half-maximal activity concentration (AC50) is 3.97 µM (active).
As to `Sc1nc2ccccc2s1`, the result was inactive.
With `COc1cc(CNC(=O)CCCC/C=C/C(C)C)ccc1O`, the outcome was inactive.
